From PubChem BioAssay (Tox21)
Results filed as inconclusive are left out. Activity calls are given as the source filed them. Unless noted, calls follow the shape of the full dose curve.

Assays:
[1] = Nuclear factor erythroid 2-related factor 2/antioxidant responsive element (Nrf2/ARE) small molecule agonists: qHTS cell viability counter screen in human keratinocytes (AID 1919968; active = well fitted cell-killing curve with a large enough effect in the repeat runs; also: nearly all actives have a fitted effect of over 55% in size)
Outline: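 Cytotoxicity was multiplexed with the Nrf2/ARE luciferase assay in the same wells. Stably transfected HaCaT keratinocytes were treated with test compounds for 23 h at 37 C. Cell viability was then measured by CellTiter-Fluor fluorescence.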

[2] = Nuclear factor erythroid 2-related factor 2/antioxidant responsive element (Nrf2/ARE) small molecule agonists: luciferase reporter gene qHTS assay in human keratinocytes (AID 1919969); also: nearly all actives have a fitted effect of over 35% in size
[3] = biological target: Gonadotropin-releasing hormone receptor (Homo sapiens) (UniProt P30968); experiment: Human gonadotropin-releasing hormone receptor (GnRHR) small molecule agonists, calcium flux assay in GnRHR-HEK293 cells (AID 1920063); also: nearly all actives have a fitted effect of over 35% in size
Sequence of Gonadotropin-releasing hormone receptor (Homo sapiens) (P30968 whole entry, looked up): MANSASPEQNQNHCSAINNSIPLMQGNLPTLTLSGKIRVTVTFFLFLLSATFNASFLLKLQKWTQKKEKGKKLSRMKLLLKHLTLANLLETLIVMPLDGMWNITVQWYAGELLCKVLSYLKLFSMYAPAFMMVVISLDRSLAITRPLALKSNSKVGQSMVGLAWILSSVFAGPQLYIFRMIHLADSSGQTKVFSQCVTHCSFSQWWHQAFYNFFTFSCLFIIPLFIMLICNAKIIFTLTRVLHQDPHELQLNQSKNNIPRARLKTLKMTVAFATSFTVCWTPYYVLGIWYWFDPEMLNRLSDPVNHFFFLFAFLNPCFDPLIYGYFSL
Outline: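 Agonist activity was measured as intracellular calcium flux in HEK293 cells engineered to stably express human GnRHR. After dye loading for 1 hour at 37 C, compounds in DMSO were added and fluorescence was followed for 3 minutes.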

[4] = G protein-coupled receptor (GPCR) small molecule agonists, calcium flux assay: HEK293 wild type cell line counter screen (AID 1920065)
Outline: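 Seed cells, incubate 18 h (37 C, 5% CO2); add calcium dye, 1 h at 37 C; pin-transfer compounds, ATP control or DMSO; read fluorescence 480/540 nm each second for 3 min.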

[5] = p53 small molecule agonists, cell-based qHTS assay with human liver microsomes (AID 1963577)
Outline: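 Fluorescence of the beta-lactamase reporter in p53RE-bla cells, detected with LiveBLAzer substrate (2 h, room temperature, dark), served as the read-out after 16 h compound exposure at 37 C with human liver microsomes and NADPH, each 0.5 mg/mL final.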

[6] = p53 small molecule agonists, cell-based qHTS assay with rat liver microsomes (AID 1963578)
Outline: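 Cells carrying a p53 response element–beta-lactamase reporter were plated and rested 5 h, then dosed with compound in DMSO plus rat liver microsomes and NADPH, each at 0.5 mg/mL final. After 16 h at 37 C, LiveBLAzer substrate was added for 2 h.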

[7] = p53 small molecule agonists, cell-based qHTS assay with human liver microsomes: qHTS cell viability counter screen (AID 1963579); also: nearly all actives have a fitted effect of over 45% in size
Outline: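 Cytotoxicity counter screen: p53RE-bla, 4,000 cells/well; 5 h settle, 37 C/5% CO2; cpd + HLM 0.5 mg/mL + NADPH 0.5 mg/mL (final); 16 h, 37 C; CellTiter-Glo, 30 min RT, luminescence.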

[8] = p53 small molecule agonists, cell-based qHTS assay with rat liver microsomes: qHTS cell viability counter screen (AID 1963580); also: nearly all actives have a fitted effect of over 45% in size
Outline: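 After the beta-lactamase ratio was read, CellTiter-Glo was added to the same wells and luminescence measured at 30 min; cells had been treated 16 h at 37 C with compounds, rat liver microsomes and NADPH (0.5 mg/mL final each).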

[9] = p53 small molecule agonists, cell-based qHTS assay: qHTS cell viability counter screen (AID 1963581); also: nearly all actives have a fitted effect of over 45% in size
Outline: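 Viability was counter-screened in parallel with the p53 agonist reporter by measuring intracellular ATP luminescence in the same HCT-116 p53RE-bla wells after 16 h compound treatment at 37 C.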

[10] = p53 small molecule agonists, cell-based qHTS assay (AID 1963582; active = well fitted activation curve with a large enough effect in the signal ratio in the repeat runs, not every such curve was filed as active; the % refers to the signal ratio)
Outline: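 Cells carrying a p53-responsive bla reporter are treated with test compounds for 16 h at 37 C; beta-lactamase activity is then detected with LiveBLAzer B/G FRET substrate after 2 h at room temperature.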

[11] = biological target: 5-hydroxytryptamine receptor 2A (Homo sapiens) (UniProt P28223); experiment: 5-hydroxytryptamine receptor 2A (HTR2A) small molecule antagonists, cell-based qHTS assay (AID 1963586); also: nearly all actives have a fitted effect of over 45% in size
Sequence of 5-hydroxytryptamine receptor 2A (Homo sapiens) (P28223 whole entry, looked up): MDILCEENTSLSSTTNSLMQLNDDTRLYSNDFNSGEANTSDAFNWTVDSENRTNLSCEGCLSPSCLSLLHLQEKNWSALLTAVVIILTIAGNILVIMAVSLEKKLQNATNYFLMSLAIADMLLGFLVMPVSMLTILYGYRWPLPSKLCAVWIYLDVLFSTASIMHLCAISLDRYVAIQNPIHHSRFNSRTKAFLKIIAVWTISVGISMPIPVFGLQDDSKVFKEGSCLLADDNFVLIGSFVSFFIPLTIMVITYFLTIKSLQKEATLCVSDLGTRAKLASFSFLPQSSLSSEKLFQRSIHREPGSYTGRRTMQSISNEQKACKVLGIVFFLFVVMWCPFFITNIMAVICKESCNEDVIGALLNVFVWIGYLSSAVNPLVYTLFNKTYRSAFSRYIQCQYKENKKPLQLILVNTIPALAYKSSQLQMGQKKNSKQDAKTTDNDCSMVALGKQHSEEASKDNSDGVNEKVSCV
Outline: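 CHO cells stably expressing human HTR2A were plated for 18 h at 37 C, then loaded with calcium dye for 1 h. Compounds were preincubated 5 min at room temperature before DOI (4 nM solution) was added. Kinetic fluorescence was read for 3 min.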

[12] = biological target: 5-hydroxytryptamine receptor 2A (Homo sapiens) (UniProt P28223); experiment: 5-hydroxytryptamine receptor 2A (HTR2A) small molecule agonists, cell-based qHTS assay (AID 1963587); also: nearly all actives have a fitted effect of over 30% in size
Outline: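 CHO cells stably expressing human HTR2A, plated 18 h, loaded with calcium dye 1 h at 37 C. Agonist mode: compounds added and intracellular calcium fluorescence recorded kinetically for 2 min at 1 sec intervals.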

[13] = biological target: Muscarinic acetylcholine receptor M1 (Homo sapiens) (UniProt P11229); experiment: Cholinergic receptor muscarinic 1 (CHRM1) small molecule antagonists, cell-based qHTS assay (AID 1963588); also: nearly all actives have a fitted effect of over 40% in size
Sequence of Muscarinic acetylcholine receptor M1 (Homo sapiens) (P11229 whole entry, looked up): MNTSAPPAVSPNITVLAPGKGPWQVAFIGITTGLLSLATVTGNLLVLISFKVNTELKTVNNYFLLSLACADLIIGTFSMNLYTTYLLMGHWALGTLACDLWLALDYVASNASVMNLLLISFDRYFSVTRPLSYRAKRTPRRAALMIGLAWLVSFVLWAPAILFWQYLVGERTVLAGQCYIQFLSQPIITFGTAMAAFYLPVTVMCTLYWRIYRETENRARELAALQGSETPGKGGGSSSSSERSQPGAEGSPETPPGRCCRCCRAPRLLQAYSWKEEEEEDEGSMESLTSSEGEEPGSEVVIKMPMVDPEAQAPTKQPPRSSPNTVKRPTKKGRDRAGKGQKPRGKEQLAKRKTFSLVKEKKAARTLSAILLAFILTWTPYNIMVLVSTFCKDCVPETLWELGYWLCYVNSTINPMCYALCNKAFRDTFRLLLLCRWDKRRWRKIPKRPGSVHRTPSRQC
Outline: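 Compounds were tested at 15 concentrations in three independent runs. Dye-loaded CHRM1-CHO cells were exposed 5 min at room temperature before stimulation by acetylcholine added at 50nM. Intracellular calcium was read kinetically on FDSS for 3 min.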

[14] = biological target: Muscarinic acetylcholine receptor M1 (Homo sapiens) (UniProt P11229); experiment: Cholinergic receptor muscarinic 1 (CHRM1) small molecule agonists, cell-based qHTS assay (AID 1963589); also: nearly all actives have a fitted effect of over 35% in size
Outline: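 Cells were plated and incubated 18 h at 37 C/5% CO2, loaded with calcium dye for 1 h at 37 C, then treated with compounds in DMSO. Fluorescence was recorded kinetically at 1 sec intervals.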

[15] = cAMP Responsive Elements (CRE) small molecule antagonists, cell-based qHTS assay (AID 1963591; active = well fitted inhibition curve with a large enough effect in the signal ratio in the repeat runs, not every such curve was filed as active; the % refers to the signal ratio)
Outline: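 Cells (CRE-bla HEK 293T, DMEM with 10% dialyzed FBS and 25 mM HEPES) are seeded and incubated 18 h. Compounds are added with NKH477 agonist at 0.25 uM final for 3 h, then FRET substrate for 2 h.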

[16] = biological target: Beta-2 adrenergic receptor (Homo sapiens) (UniProt P07550); experiment: Adrenergic beta2 receptor (ADRB2) small molecule antagonists, cell-based qHTS assay (AID 1963592); also: series mostly up to about 92 µM; nearly all actives have a fitted effect of over 50% in size
Sequence of Beta-2 adrenergic receptor (Homo sapiens) (P07550 whole entry, looked up): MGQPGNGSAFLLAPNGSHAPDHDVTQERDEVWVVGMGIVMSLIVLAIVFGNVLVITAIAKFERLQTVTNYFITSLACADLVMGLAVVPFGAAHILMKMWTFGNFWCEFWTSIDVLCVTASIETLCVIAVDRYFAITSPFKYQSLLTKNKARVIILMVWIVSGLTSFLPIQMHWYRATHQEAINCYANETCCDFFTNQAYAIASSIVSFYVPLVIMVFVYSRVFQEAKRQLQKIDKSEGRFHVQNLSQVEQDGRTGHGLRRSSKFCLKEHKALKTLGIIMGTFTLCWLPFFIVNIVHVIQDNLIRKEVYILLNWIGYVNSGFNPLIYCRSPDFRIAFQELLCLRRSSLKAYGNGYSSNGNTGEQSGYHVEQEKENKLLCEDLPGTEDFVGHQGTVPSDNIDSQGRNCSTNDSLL
Outline: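 Assay format: CHO-ADRB2 cells, 18-20hr seeding at 37C/5% CO2, then compound plus 1nM isoproterenol agonist mix for 0.5hr RT. Homogeneous time-resolved fluorescence cAMP detection after 1hr, expressed as 665/615 nm ratio.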

[17] = biological target: Beta-2 adrenergic receptor (Homo sapiens) (UniProt P07550); experiment: Adrenergic beta2 receptor (ADRB2) small molecule agonists, cell-based qHTS assay (AID 1963593);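 also: CHO cells stably overexpressing human ADRB2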
Outline: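 CHO cells stably over-expressing ADRB2 were plated overnight at 37C, then dosed with compounds plus a stimulation mix containing 100uM IBMX and 25uM Ro-20-1724 for 0.5hr at room temperature. cAMP was measured by HTRF competition, 1hr.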

[18] = biological target: D(2) dopamine receptor (Homo sapiens) (UniProt P14416); experiment: Dopamine D2 receptor (DRD2) small molecule agonists, cell-based qHTS assay (AID 1963594); also: nearly all actives have a fitted effect of over 35% in size
Sequence of D(2) dopamine receptor (Homo sapiens) (P14416 whole entry, looked up): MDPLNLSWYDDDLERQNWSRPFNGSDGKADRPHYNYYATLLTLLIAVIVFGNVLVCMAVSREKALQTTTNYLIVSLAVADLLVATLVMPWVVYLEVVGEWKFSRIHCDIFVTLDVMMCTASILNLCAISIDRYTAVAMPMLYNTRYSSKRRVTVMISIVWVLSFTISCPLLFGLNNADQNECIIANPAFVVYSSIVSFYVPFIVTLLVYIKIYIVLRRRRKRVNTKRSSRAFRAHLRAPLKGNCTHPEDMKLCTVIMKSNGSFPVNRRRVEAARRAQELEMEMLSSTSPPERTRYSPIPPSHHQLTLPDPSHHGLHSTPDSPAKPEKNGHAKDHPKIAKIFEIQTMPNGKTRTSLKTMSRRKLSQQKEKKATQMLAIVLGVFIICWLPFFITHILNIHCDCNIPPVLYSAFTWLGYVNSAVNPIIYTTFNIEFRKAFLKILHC
Outline: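 HEK293 cells stably expressing human DRD2, pre-treated with PDE inhibitor Ro20-1724 (0.1 mM final) and compound 10 min at room temperature, then stimulated with NKH477 (200nM […]) for 30 min. cAMP read by HTRF (665/620 nm).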

[19] = biological target: D(2) dopamine receptor (Homo sapiens) (UniProt P14416); experiment: Dopamine D2 receptor (DRD2) small molecule antagonists, cell-based qHTS assay (AID 1963595; active = well fitted inhibition curve with a large enough effect in the signal ratio in the repeat runs, with a control signal flat; the % refers to the signal ratio)
Outline: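 Readout: HTRF cAMP, cAMP-d2 competing with cellular cAMP for anti-cAMP cryptate, read after 1 h. Cells: DRD2-HEK293. Conditions: 0.1 mM Ro20-1724, 12 nM quinpirole, 200 nM NKH477, 30 min RT.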

[20] = cAMP Responsive Elements (CRE) small molecule agonists, cell-based qHTS assay (AID 1963590)
Outline: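 Cells carrying a CRE-driven beta-lactamase reporter (HEK 293T) are seeded, incubated overnight (18 h), and treated with test compounds for 3 h at 37 C; reporter activity is then detected with a FRET substrate after 2 h at room temperature.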
% is scaled to controls: 0 for no effect and ±100 for the full control effect.

C1CCSC1
inactive: Potency [1] | Potency [2] | Potency [3] | Potency [4] | Potency [5] | Potency [6] | Potency [7] | Potency [8] | Potency [9] | Potency [10] | Potency [11] | Potency [12] | Potency [13] | Potency [14] | Potency [15] | Potency [16] | Potency [17] | Potency [18] | Potency [19]

OCC1CC2CC1C1CCC(CO)C21 (configuration not stated)
inactive: Potency [1] | Potency [2] | Potency [3] | Potency [4] | Potency [5] | Potency [6] | Potency [7] | Potency [8] | Potency [9] | Potency [10] | Potency [11] | Potency [12] | Potency [13] | Potency [14] | Potency [20] | Potency [15] | Potency [16] | Potency [17] | Potency [18] | Potency [19]

CC(CO)Oc1ccccc1 (configuration not stated)
inactive: Potency [1] | Potency [2] | Potency [3] | Potency [4] | Potency [5] | Potency [6] | Potency [7] | Potency [8] | Potency [9] | Potency [10] | Potency [11] | Potency [12] | Potency [13] | Potency [14] | Potency [20] | Potency [15] | Potency [16] | Potency [17] | Potency [18] | Potency [19]

CCOC(OCC)OCC
inactive: Potency [1] | Potency [2] | Potency [3] | Potency [4] | Potency [5] | Potency [6] | Potency [7] | Potency [8] | Potency [9] | Potency [10] | Potency [11] | Potency [12] | Potency [13] | Potency [14] | Potency [20] | Potency [15] | Potency [16] | Potency [17] | Potency [18] | Potency [19]

CC1=CC(=O)[C@H]2C[C@@H]1C2(C)C
inactive: Potency [1] | Potency [2] | Potency [3] | Potency [4] | Potency [5] | Potency [6] | Potency [7] | Potency [8] | Potency [9] | Potency [10] | Potency [11] | Potency [12] | Potency [13] | Potency [14] | Potency [15] | Potency [16] | Potency [17] | Potency [18] | Potency [19]

CCSC(=O)N(CC(C)C)CC(C)C
inactive: Potency [1] | Potency [2] | Potency [3] | Potency [4] | Potency [5] | Potency [6] | Potency [7] | Potency [8] | Potency [10] | Potency [11] | Potency [12] | Potency [13] | Potency [14] | Potency [20] | Potency [15] | Potency [16] | Potency [17] | Potency [18] | Potency [19]

CCCCCCCCCCCCCCCCBr
inactive: activity change, negative = cytotoxicity [1] 3.53% [at 19 µM] | activity, positive = activation [2] -1.44% [at 19 µM] | activity change [3] 0.0207% [at 11.8 µM, hits give high values] | activation [4] -0.623% [at 11.8 µM] | activation [5] -0.838% [at 13.5 µM] | activation [6] -1.9% [at 13.6 µM] | activity change, negative = cytotoxicity [7] 0.899% [at 13.5 µM] | activity change, negative = cytotoxicity [8] 0.7% [at 13.5 µM] | activity change, negative = cytotoxicity [9] 4.33% [at 13.5 µM] | activation [10] 4.11% [at 13.5 µM] | activity, negative = inhibition [11] 4.99% [at 12.7 µM] | activation [12] -4.48% [at 15.9 µM] | activity, negative = inhibition [13] -1.85% [at 12.6 µM] | activation [14] -0.125% [at 15.8 µM] | activation [20] -0.367% [at 19 µM] | activity change, negative = inhibition [15] -0.0105% [at 18.9 µM] | activity change, negative = inhibition [16] -0.441% [at 19 µM] | activation [17] -6.98% [at 19 µM] | activation [18] -0.697% [at 19 µM] | activity change, negative = inhibition [19] -0.776% [at 18.9 µM]
